# Pol iota inh: inhibitors of human DNA polymerase iota | Pol iota fluorescent replication assay, 10 min | Potency, µM (doses to about 115 µM), inactives show at the highest dose activity, negative = inhibition, hits mostly inhibitors | 390,000 tested, 1% active | Q9UNA4
#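 Pol iota at 10 nM preincubated 15 min with compounds at room temperature; reaction started with fluorescent substrate, 50 nM final. Fluorescence read kinetically at 0 and 10 min; buffer-only wells as negative control.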
# APEX1 inh: inhibitors of human APE1 endonuclease; Potency, µM (titrated, usually from 65.8 µM), inactives show top-dose activity change, negative = inhibition, hits mostly inhibitors; AID 2517; recombinant APE1, TAMRA/BHQ-2 abasic DNA cleavage fluorescence; 350,000 tested, 0.35% active;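 further: plate controls were vehicle for no effect and reference inhibitor for full effect; nearly all actives have a fitted effect of over 55% in size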
#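 Activity was derived from the fluorescence gain between first and third kinetic reads (60 s intervals, ex 525/em 598 nm) after 50 nM THF-abasic TAMRA/BHQ-2 duplex was added to 0.75 nM APE1 preincubated 15 min with compound.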
# Pol kappa inh: blocks human DNA polymerase kappa activity; AID 588579; Q9UBT6; purified Pol kappa, fluorescent DNA synthesis assay, 10 min; Potency, µM (highest dose often 107 µM), for the others: top-dose activity, negative = inhibition, most hits filed as inhibitors; 400,000 tested, 0.53% active; further: on the % scale 0 is the no-effect control and ±100 the full control effect
#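 50 nM final substrate added after 15 min RT preincubation of 10 nM Pol kappa with compound; fluorescence read at 0 and 10 min.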
# GLS inhibitor: inhibitors of human glutaminase (GLS). O94925. GLS enzymatic activity, qHTS titration. Potency, µM (highest dose often 45.5 µM), inactives show top-dose activity change, negative = inhibition, usual class: inhibitors. 410,000 tested, 0.21% active. AID 624170; further: on the % scale 0 is the no-effect control and ±100 the full control effect
#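 Glutamate formation by hKGA was monitored fluorometrically using coupled glutamate oxidase, HRP and Amplex Red. Substrate was added as 1 mM L-glutamine solution; incubation was 30 min at RT after an initial read.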
# Pol beta inh: blocks human DNA polymerase beta activity | P06746 | Pol beta primer extension/strand displacement, fluorescence kinetic | Potency, µM (titrated, usually from 114 µM), without a hit: top-dose activity change, negative = inhibition, actives largely listed as inhibitors | 340,000 tested, 1.3% active; further: on the % scale 0 is the no-effect control and ±100 the full control effect
#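 Curves were derived by four-parameter Hill fits of normalized qHTS data. The kinetic fluorescent primer-extension read was taken at 0 and 10 min after 50 nM substrate, following a 15 min room-temperature preincubation of 10 nM enzyme with compounds.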
# Pol eta inh: blocks human DNA polymerase eta activity; 390,000 tested, 1.2% active; Potency, µM (highest dose often 114 µM), without a hit: at the top dose activity change, negative = inhibition, usual class: inhibitors; recombinant Pol eta, fluorescent DNA replication assay; AID 588591; Q9Y253; further: on the % scale 0 is the no-effect control and ±100 the full control effect
# Target sequence (Q9Y253 whole entry, looked up): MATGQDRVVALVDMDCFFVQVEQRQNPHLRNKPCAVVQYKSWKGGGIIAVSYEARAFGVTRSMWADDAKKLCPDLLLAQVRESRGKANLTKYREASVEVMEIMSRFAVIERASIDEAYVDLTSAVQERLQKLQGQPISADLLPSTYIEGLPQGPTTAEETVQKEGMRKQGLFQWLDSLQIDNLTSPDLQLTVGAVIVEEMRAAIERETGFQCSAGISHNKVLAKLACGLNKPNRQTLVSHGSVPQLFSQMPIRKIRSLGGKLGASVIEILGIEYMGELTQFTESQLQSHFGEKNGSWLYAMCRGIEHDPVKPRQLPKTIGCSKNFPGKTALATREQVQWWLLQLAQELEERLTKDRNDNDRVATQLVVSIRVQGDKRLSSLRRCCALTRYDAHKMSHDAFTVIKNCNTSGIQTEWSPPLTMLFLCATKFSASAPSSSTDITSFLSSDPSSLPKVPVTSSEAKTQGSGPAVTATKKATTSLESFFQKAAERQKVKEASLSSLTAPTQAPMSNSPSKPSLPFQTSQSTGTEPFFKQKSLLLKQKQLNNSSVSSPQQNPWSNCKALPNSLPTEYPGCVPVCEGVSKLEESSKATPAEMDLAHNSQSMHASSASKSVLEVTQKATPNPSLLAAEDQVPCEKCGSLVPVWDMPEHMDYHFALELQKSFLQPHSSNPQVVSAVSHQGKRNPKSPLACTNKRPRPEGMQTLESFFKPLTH
#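 Pol eta (10 nM) was preincubated with compounds for 15 min at room temperature, after which fluorescent replication substrate (50 nM final) was added to start the reaction. Fluorescence was read kinetically at 0 and 10 min.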
# The depositor's hits bear a star; ? = inconclusive; / = no result given; [ ] = remark or other dose. A selection: hits, their analogues and other compounds. The true share with any hit is near 2.4%. The call rests on the fitted dose curve; in most records, active means well fitted curve in the direction sought with a large enough effect; inconclusive means small, poorly fitted or top-dose-only effect, or another doubt; inactive means no such curve, though single readings can be large; an effect the other way counts as inactive or inconclusive. Potency means the concentration at half of the fitted maximal effect.
SMILES,Pol iota inh,APEX1 inh,Pol kappa inh,GLS inhibitor,Pol beta inh,Pol eta inh
Cc1ccc(S(=O)(=O)/N=C2/C=C(Sc3ncn[nH]3)C(=O)c3ccccc32)c(C)c1,/,-6%,/,/,?,/
COCCCNC(=O)c1ccccc1Oc1ccccc1,23%,0%,-2%,6%,29%,-17%
COc1ccc(NC(=O)CN(c2ccc(Cl)cc2)S(C)(=O)=O)cc1OC,15%,-12%,4%,-2%,10%,-14%
O=C1c2ccccc2-c2cc([N+](=O)[O-])c([N+](=O)[O-])cc21,2.2µM*,/,0%,/,/,/
COCCn1c(-c2cccc([N+](=O)[O-])c2)nc2c1c(=O)[nH]c(=O)n2Cc1ccccc1,72%,-4%,-14%,0%,13%,-14%
CCCOC(=O)c1c(NC(=O)C2c3ccccc3Oc3ccccc32)sc2c1CCC(C)C2 (stereo unspecified),10%,/,-10%,1%,-17%,-11%
COc1ccnc2c1c(=O)n(Cc1ccccc1Cl)c(=O)n2C,8%,2%,-7%,13µM*,0%,-12%
COC(=O)N/N=C/c1ccc([N+](=O)[O-])o1,56µM*,-2%,-44%,2%,?,-4%
Cc1cccc(-n2c(C)cc(/C=C3\C(=N)N4N=C(CC(C)C)SC4=NC3=O)c2C)c1,-6%,-3%,-6%,-5%,3%,-17%
C=CCNC(=S)N(Cc1ccccc1)Cc1ccc(F)cc1,10%,10%,-4%,8%,6%,-6%
O=C(NNC(=O)c1ccc(-c2ccccc2)cc1)Nc1ccc(F)cc1F,1%,5%,-4%,-8%,25µM*,-13%
O=C1C2CC=C(Cl)CC2C(=O)N1CCN1CCOCC1 (stereo unspecified),15%,1%,-2%,3%,11%,?
Cc1ccc(NC(=O)CN2CCN(C(=O)c3ccco3)CC2)cc1,25%,58%,4%,-5%,-4%,-7%
Cc1cc(O)c(C(C)C)cc1N=Cc1ccccc1[N+](=O)[O-],20µM*,/,-6%,0%,/,-23%
N#C/C(=C\c1cccs1)c1nc2ccccc2[nH]1,40%,-2%,-13%,13%,?,?
CN(C)S(=O)(=O)c1cccc(-c2nn(-c3ccccc3)cc2/C=C2\SC(=S)NC2=O)c1,?,-5%,?,7%,20µM*,14µM*
COc1ccc(C(=O)C[n+]2cccc3cc(C)ccc32)cc1,62%,-8%,-16%,4%,5%,-21%
CC(=O)c1ccc(NS(=O)(=O)c2cccc(S(=O)(=O)c3ccc(Cl)cc3)c2)cc1,89µM*,/,?,-8%,5%,-5%
O=C(O)C(Cc1ccccc1)N1C(=O)/C(=C/c2ccccc2)SC1=S (stereo unspecified),2%,-2%,2%,13%,2%,-21%
Cc1ccc(-n2c(-c3ccccc3)n[nH]c2=S)c(C)c1,-1%,7%,15%,-30%,2%,-5%
COC(=O)c1cc(S(=O)(=O)Nc2cccc(-c3ccno3)c2)c[nH]1,/,/,/,-2%,/,-15%
CC(C)C(O)(C(=O)NNc1ccccc1)C(C)C,105%,3%,5%,13µM*,-10%,-19%
CCCNC(=O)c1ccc(-c2nc3ccccc3s2)s1,?,-4%,-10%,1%,16µM*,?
CCOC(=O)c1sc(NC(=O)c2ccc(=O)[nH]c2)nc1C,14%,44%,6%,10%,14%,?
S=c1[nH]nc(-c2ccncc2)n1Cc1ccco1,-1%,11%,3%,0%,7%,-12%
SMILES,Pol iota inh,APEX1 inh,Pol kappa inh,GLS inhibitor,Pol beta inh,Pol eta inh
O=C(NCc1ccccc1)c1onc(CSc2ccc(F)c(F)c2)c1C(=O)NCc1ccccc1,18%,/,-1%,0%,/,-16%
O=C(CSc1ccc(-c2ccco2)nn1)NC1CCCCC1,?,?,?,18%,22µM*,?
CN(C)c1ccc(/C=C(\C#N)C(=O)OCC(=O)N(C)C2CCS(=O)(=O)C2)cc1 (stereo unspecified),16%,22%,0%,-4%,/,13%
CC(C)(C)CC(C)(C)c1cc(Cc2cc(C(C)(C)CC(C)(C)C)cc(-n3nc4ccccc4n3)c2O)c(O)c(-n2nc3ccccc3n2)c1,/,/,-4%[19.4 µM],1%,/,/
CC1=C(CCC(=O)O)c2cc3nc(cc4[nH]c(cc5[nH]c(cc1n2)c(C)c5C(C)O)c(C)c4C(C)O)C(C)=C3CCC(=O)O (stereo unspecified),/,?,20µM*,/,/,/
CC(C)c1ccc(S(=O)(=O)/N=C2/C=C(Sc3ncn[nH]3)C(=O)c3ccccc32)cc1,3.5µM*,4%,79µM*,11%,22µM*,13µM*
CC(C)c1ccc[n+](-c2nc([O-])sc2C=O)c1,0%[58.9 µM],19%,-7%,1%,12%,-12%
O=C(NCCc1ccc(Cl)cc1)c1ccc(Cn2c(=O)c3cccn3c3cccnc32)cc1,?,/,-28%,1%,11µM*,?
COCCN(CCOC)C(=O)c1cc2c(=O)n3ccccc3nc2n1C,?,/,-22%,-9%,10µM*,-14%
Cc1ccc(-c2ccc(/C=C3/NC(=O)NC3=O)o2)cc1[N+](=O)[O-],50µM*,-5%,?,5%,-4%,?
O=C(O)c1cc(-c2ccco2)[nH]n1,-9%,8%,-3%,-1%,28µM*,?
CCN(CC)c1ccccc1/C=C/[n+]1ccc(CCCCI)c2ccccc21,?,/,50µM*,/,/,/
Nc1cc2nsnc2cc1Br,3.5µM*,?,-19%,8%,?,3.5µM*
CNC1CCCN(c2c(F)cc3c(=O)c(C(=O)O)cn(C4CC4)c3c2OC)C1 (stereo unspecified),/,/,-3%[19.4 µM],-4%,/,/
Clc1ccc(/C=C\c2nccc3c2[nH]c2ccccc23)cc1,95%,-4%,1%,-7%,29%,-24%
CCCCn1c(N)c(N(CCOC)C(=O)COC(=O)c2cc(CC)c(C)s2)c(=O)[nH]c1=O,-8%,4%,-9%,-2%,/,6%
Cc1nnc(N2CCC(C(=O)NCCc3ccccc3)CC2)c2nn(-c3ccc(Cl)cc3)c(C)c12,-10%,/,1%,0%,-11%,-6%
Cc1ccc(-c2cc(C(=O)Nc3ccc(S(=O)(=O)Nc4ncccn4)cc3)c3ccccc3n2)cc1,-11%,7%,-3%,1%,?,?

# Screens: PubChem, National Center for Advancing Translational Sciences (NCATS)
